HCV inhibitor – qHTS Assay for Inhibitors of Hepatitis C Virus (HCV); Huh7.5.1 HCVcc-Cre infection, luciferase reporter, 44 h; Potency, µM (doses to about 41.8 µM), for the others: top-dose activity change, negative = inhibition, usual class: inhibitors; actives 3.4% (n = 340,000); AID 651820, 2012; active = well fitted inhibition curve with a large enough effect; inconclusive = small, poorly fitted or top-dose-only effect, or another doubt; inactive = no such curve, though single readings can be large or run the other way
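Whole-lifecycle infectious HCVcc-Cre system; cells 1,000/well, compound then virus (~0.5 moi) added 4 h after plating, 44 h culture. Luciferase read 15 sec following 15 min substrate incubation, room temp.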
Marburg entry inh – qHTS for inhibitors of binding or entry into cells for Marburg Virus. Potency, µM (doses to about 37.8 µM), for the others: at the highest dose activity change, negative = inhibition, actives largely listed as inhibitors. Marburg virus pseudotyped entry inhibition, cell reporter. actives 1.8% (n = 300,000); calls by dose curve; tested in HEK293 cells
Vaccinia Venus – qHTS for Stage-Specific Inhibitors of Vaccinia Orthopoxvirus: Venus Reporter Primary qHTS; Vaccinia virus Venus reporter expression, fluorescence; Potency, µM (highest dose often 36.5 µM), inactives show top-dose activity change, negative = inhibition, actives largely listed as inhibitors; actives 0.46% (n = 330,000); AID 720580, 2013; calls by dose curve; tested in A549 cells; note: nearly all actives have a fitted effect of over 30% in size
Vaccinia mCherry – qHTS for Stage-Specific Inhibitors of Vaccinia Orthopoxvirus: mCherry Reporter Primary qHTS. Vaccinia virus mCherry reporter infection, fluorescence. Potency, µM (series often up to 36.5 µM), inactives show at the highest dose activity change, negative = inhibition, hits mostly inhibitors. actives 0.63% (n = 310,000); calls by dose curve; tested in A549 cells; note: nearly all actives have a fitted effect of over 35% in size
Lassa entry inh – qHTS for Inhibitors of binding or entry into cells for Lassa Virus; Lassa virus pseudotype entry inhibition, cell reporter; Potency, µM (series often up to 37.9 µM), for the others: at the top dose activity change, negative = inhibition, hits mostly inhibitors; actives 1.2% (n = 300,000); AID 540256, 2011; calls by dose curve; tested in HEK293 cells; note: nearly all actives have a fitted effect of over 50% in size
Numbers without * were called inactive; [ ] = dose if it differs, or a comment. Sampled rows, rich in hits. Any-hit rate of the full collection: about 4.6%. % is set by controls: 0 for no effect and ±100 for the full control effect; potency is the fitted concentration of half-maximal effect.

Screening COc1ccc(N=Nc2ccc(CO)cc2)cc1 returned HCV inhibitor 23%, Marburg entry inh inconclusive, Vaccinia Venus -13%, Vaccinia mCherry -6% and Lassa entry inh 1µM*.
Screening COc1ccc(C(=O)c2c(N)c(C(=O)Nc3ccccc3Cl)c3ccccn23)cc1 returned Marburg entry inh 12%[46.1 µM], Vaccinia Venus -19%, Vaccinia mCherry -14% and Lassa entry inh 23%[46.1 µM].
`CCN1CCN(CCCNC(=O)c2cc3c(s2)-c2c(C)cccc2OC3)CC1` gave Marburg entry inh 10µM*, Vaccinia Venus inconclusive and Vaccinia mCherry inconclusive.
For C=CCN1C[C@@H](C)N([C@H](c2ccc(C(=O)N(CC)CC)cc2)c2cccc(OC)c2)C[C@@H]1C the results were Marburg entry inh 16µM* and Lassa entry inh inconclusive.
`COc1ccc(-c2nc(-c3cccs3)no2)cc1` gave HCV inhibitor 0%, Marburg entry inh inconclusive, Vaccinia Venus -18%, Vaccinia mCherry -12% and Lassa entry inh 1.8µM*.
COc1ccc(O[C@H]2C=C[C@@H](c3ccccc3)O[C@H]2CON=C2[C@H]3CCn4c(=O)n(-c5ccccc5)c(=O)n4[C@@H]3[C@H](O)[C@@H]3O[C@H]23)cc1 was read as Marburg entry inh 5%[14.2 µM].
CC(C(=O)NCc1ccc(F)cc1)n1ccc2cc(S(=O)(=O)N3CCCC3)ccc21 (configuration not stated) was read as HCV inhibitor 11µM*, Marburg entry inh inconclusive, Vaccinia Venus -23%, Vaccinia mCherry -23% and Lassa entry inh inconclusive.
CCOc1ccc(C2c3c(-c4cc(C)ccc4O)n[nH]c3C(=O)N2Cc2cccnc2)cc1OCC (configuration not stated) was read as Marburg entry inh inconclusive, Vaccinia Venus -1%, Vaccinia mCherry -8% and Lassa entry inh inconclusive.
For CC(=O)Nc1ccc(NC(=O)c2cc3c(=O)n(Cc4cccnc4)ccc3nc2C)cc1 the results were Vaccinia Venus -1%, Vaccinia mCherry 3% and Lassa entry inh -22%[46.1 µM].
`Cc1ccc(Cn2c(SCc3cccnc3)nc3c2c(=O)n(C)c(=O)n3C)cc1` gave HCV inhibitor inconclusive, Marburg entry inh -27%, Vaccinia Venus -10%, Vaccinia mCherry -29% and Lassa entry inh -26%.
O=C(CN1C(=O)C2(SCC(=O)N2c2ccccc2)c2ccccc21)Nc1ccccc1C(F)(F)F (configuration not stated) was read as Vaccinia Venus 2%, Vaccinia mCherry -1% and Lassa entry inh 12%[46.1 µM].
`Fc1ccc(COc2ccc(Br)cc2CNCC2CCCO2)cc1` (configuration not stated) gave HCV inhibitor -12%, Marburg entry inh 4µM*, Vaccinia Venus inconclusive, Vaccinia mCherry inconclusive and Lassa entry inh inconclusive.
Screening CN(c1ccccc1)S(=O)(=O)c1cccc(NC(=O)c2ccncc2)c1 returned HCV inhibitor 10µM*.
`CC(C)[C@@H](OCc1ccccc1)[C@H](C)/C=N/OC[C@@H](O)[C@H]1O[C@@H]2OC(C)(C)O[C@@H]2[C@H]1O` gave Marburg entry inh -5%[14.2 µM].
Cc1nc2nc(-c3ccc(F)cc3)cn2nc1C was read as HCV inhibitor 9%, Vaccinia Venus -8% and Vaccinia mCherry -14%.
CC(NC(=O)Nc1ccc(Cl)cc1)c1ccccc1 (configuration not stated) was read as HCV inhibitor -11%.
`O=C(Cn1cc(S(=O)(=O)N2CCN(c3ccccc3F)CC2)c2ccccc2c1=O)NCCCN1CCCCCC1` gave HCV inhibitor 22µM*, Marburg entry inh inconclusive, Vaccinia Venus -13%, Vaccinia mCherry inconclusive and Lassa entry inh 5%.
Screening CCS(=O)(=O)c1oc(-c2ccc(F)cc2)nc1S(=O)(=O)c1ccc(Br)cc1 returned Marburg entry inh inconclusive, Vaccinia Venus inconclusive, Vaccinia mCherry -22% and Lassa entry inh inconclusive.

Assay outcomes (PubChem BioAssay)
